# A selection: hits, their analogues and other compounds. The true share with any hit is near 1.1%.
# SRC1 inh: inhibits human SRC1 coactivator; HEK293 GAL4-SRC1 luciferase reporter, luminescence; inhibition, % at 3.6 µM; 360,000 tested, 0.12% active;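 active = inhibition above the campaign mean plus 3 SD, with each screening campaign given its own cutoff, cut at about 60% in these data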;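 note: 0% = DMSO treated cells and 100% = gossypol at 36 µM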
# NCOA2 inhibitor: human SRC2 (NCOA2) inhibition | AID 651957 | HEK293 GAL4-SRC2 luciferase reporter, luminescence | Q15596 | inhibition, % at 9 µM | 370,000 tested, 0.17% active;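 active = inhibition above the mean inhibition of all tested compounds plus 3 SD, set per campaign, cut at about 52% in these data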;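 note: 0% = DMSO treated cells and 100% = cells given Gossypol at 36 µM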
# Gli-Sufu block: Gli-Sufu pathway antagonism; Sufu-KO-LIGHT fibroblasts, Gli luciferase reporter luminescence; inhibition, % at 5 µM; 340,000 tested, 0.74% active;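 active = inhibition above about 55%, limit read from the data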;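 note: 0% = DMSO-treated cells and 100% = wells with medium but no cells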
# NCOA3 inh: human NCOA3 inhibition. Q9Y6Q9. HEK293 GAL4-SRC3 luciferase reporter, luminescence. inhibition, % at 3.6 µM. 360,000 tested, 0.17% active;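 active = inhibition above a per-campaign cutoff, the mean of all compounds plus 3 SD, cut at about 60% in these data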;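 note: 0% = DMSO-treated cells and 100% = gossypol-treated cells at 36 µM; higher means less SRC3-driven luciferase light from the GAL4 reporter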
# Shn3 3UTR inh: Schnurri-3 reporter inhibition in Clone20 osteoblasts; inhibition, % at 12.5 µM; Clone20 osteoblast Shn3 3'UTR firefly luciferase, 24 h; 360,000 tested, 0.52% active;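 active = mean inhibition of at least 75% with every replicate also reaching 75%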;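 note: 0% = median of neutral control wells and 100% = pilot-screen positive control compound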
# NR5A2 inv ag: inverse agonists of human LRH-1 (NR5A2); O00482; HEK293T StAR-luciferase reporter, LRH-1 transfected, 24 h; inhibition, % at 3.6 µM; 360,000 tested, 0.13% active; AID 602396;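 active = inhibition above the mean inhibition of all tested compounds plus 3 SD, cut at about 73% in these data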;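 note: 0% = DMSO wells and 100% = reporter-only cells lacking LRH-1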
# Gli-Sufu confirm: Gli-SUFU antagonism confirmation, single concentration | shares compounds with Gli-Sufu block | Sufu-KO-LIGHT cells, Gli luciferase reporter, luminescence | inhibition, % at 5 µM | 2,500 tested, 40% active;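 active = mean inhibition at 5 µM reaching about 45%, limit read from the data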;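 note: plate controls were DMSO-treated cells for no effect and wells lacking cells for full effect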
# Gli cytotox: counter-screen for Gli-SUFU antagonists: cytotoxicity. shares compounds with Gli-Sufu block. Sufu-KO-LIGHT cells cytotoxicity, ATP luminescence. cytotoxicity, % at 5 µM. 2,500 tested, 32% active. AID 651994;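 active = mean cytotoxicity at 5 µM above about 25%, limit read from the data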;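 note: cells exposed to compound overnight for roughly 16 to 18 hours; plate controls were DMSO wells with cells for no effect and medium without cells for full effect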
# Wnt3a counter: Wnt3a reporter inhibition counter-screen; inhibition, % at 6.25 µM; 2,500 tested, 20% active; shares compounds with Gli-Sufu block; Wnt-LIGHT cells, Wnt3a-driven luciferase reporter, luminescence;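 active = mean inhibition above about 25%, limit read from the data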
# Active calls of the source: *; · = not tested or not shown.
SMILES,SRC1 inh,NCOA2 inhibitor,Gli-Sufu block,NCOA3 inh,Shn3 3UTR inh,NR5A2 inv ag,Gli-Sufu confirm,Gli cytotox,Wnt3a counter
Cc1ccc(NC(=O)C2CCN(S(=O)(=O)c3ccc(N4CCCC4=O)cc3)CC2)cc1Cl,-1.4,37.8,80.7*,5.5,84.4,23.8,84.4*,40.6*,7.7
COC(=O)c1cc(-c2cccs2)c(=O)n2c1CCC2,·,-45.5,·,·,·,·,·,·,·
O=C(c1ccccc1Cl)N1CCC(N2CCC(C(=O)N3CCCC3)CC2)CC1,7.6,-19.6,92.2*,4.0,-21.2,-9.1,9.2,13.3,-20.8
CS(=O)(=O)N(CC(=O)Nc1ccccc1Sc1ccccc1)c1ccc(F)cc1,-4.5,1.6,64.6*,-15.1,-20.8,2.7,27.9,5.6,-4.8
Cc1ccc(S(=O)(=O)N2CCN(C(=O)C3CCCO3)CC2)cc1C (stereo unspecified),15.0,-14.8,3.4,-1.5,-5.2,6.5,·,·,·
O=C(Cn1nnc(-c2ccccc2)n1)c1ccccc1,-7.0,-2.1,56.7*,-19.2,-14.6,-30.7,-2.3,3.6,5.0
O=C(CSc1nnc(Cc2cccs2)n1-c1ccc(Cl)cc1)Nc1ccc(OCc2ccccc2)cc1,·,-14.7,·,·,·,·,·,·,·
CC(COc1ccc(CC#N)cc1)CN1CCC(C(O)(c2ccccc2)c2ccccc2)CC1 (stereo unspecified),·,27.5,·,·,·,·,·,·,·
Cc1ccc(-c2nc(C3CCCN(S(=O)(=O)c4cccs4)C3)no2)cc1 (stereo unspecified),·,-11.4,·,·,·,·,·,·,·
Nc1nonc1-n1nnc(C(=O)N/N=C/c2ccccc2)c1CSc1ccccc1,-16.2,-7.8,5.5,13.6,16.5,16.2,·,·,·
COc1cccc(NC(=O)Nc2nc3ncccn3c2-c2ccc(F)c(F)c2)c1,·,-29.9,·,·,·,·,·,·,·
C/C(=N\NC(=O)C(=O)Nc1cccc(Cl)c1)c1ccncc1,-18.8,0.8,61.0*,14.2,79.8,-7.4,59.5*,35.0*,13.2
CC(C)(C)[C@H]1COC(=O)[C@H](NC(=O)OCC2c3ccccc3-c3ccccc32)C/C=C\C[C@@H](CC(=O)N[C@H](CO)Cc2ccccc2)C(=O)N1,-0.5,-0.1,39.9,12.0,12.5,20.3,·,·,·
O=C(c1ccc(=O)[nH]c1)N1CCN(S(=O)(=O)c2ccc(Cl)cc2)CC1,17.4,-11.7,54.2,9.3,8.3,-7.4,21.5,-8.0,7.3
CCCCCCCn1ccc(=N)cc1,22.7,2.7,84.2*,24.4,84.5,79.3*,88.1*,34.9*,42.7*
COc1ccccc1CCN1CCCC(CN(C)CC(C)(C)CO)C1 (stereo unspecified),4.9,-23.0,-7.6,-2.9,29.5,2.2,·,·,·
CCN1C(=O)CCN(C2CCCC2)c2nc(Nc3ccc(C(=O)NC4CCN(C)CC4)cc3OC)ncc21,-21.7,-149.3,71.5*,0.6,-10.1,39.9,60.4*,23.9,-87.4
CCOc1ccccc1CNS(=O)(=O)c1cc(-c2cc(C)no2)ccc1OC,3.2,-3.1,-0.8,5.4,4.1,-0.1,·,·,·
Cc1ccc(C(=O)N2CCN(c3ccc(NC(=O)c4ccc5c(c4)OCCO5)cc3)CC2)cc1,18.4,20.2,35.3,6.5,70.2,-14.5,·,·,·
COC(=O)c1cc2c(c3c4cc(OC)ccc4n(S(=O)(=O)c4ccc(C)cc4)c13)C(=O)N(Cc1ccccc1)C2,·,1.6,·,·,·,·,·,·,·
Cc1ccc(S(=O)(=O)Nc2ccccc2C(=O)Nc2nc(-c3ccc(F)cc3)cs2)cc1,35.6,36.6,77.2*,58.2,75.0,52.6,78.7*,35.1*,77.5*
CC(=O)CC[C@H]1CC[C@]2(CCCN(C(=O)c3ccco3)C2)O1,·,1.9,·,·,·,·,·,·,·
COc1ccc(-c2nc(CCl)cs2)cc1OC,-0.6,-18.6,60.3*,9.9,9.3,-10.3,10.1,16.1,-14.8
O=C(NN=Cc1c(O)ccc2ccccc12)C1CC1,16.6,12.0,5.2,13.5,76.6,9.3,·,·,·
COc1ccc(CN2C/C(=C/c3ccc(C)cc3)N3C(=O)C[C@@H](c4ccccc4)N=C23)c(OC)c1,·,-12.4,·,·,·,·,·,·,·
